Active and inactive are the calls of the source. Calls follow the shape of the dose curve; as a rule, active = well fitted curve in the direction sought with a large enough effect in the repeat runs; inconclusive = weak or mixed curves; inactive = flat fitted curve, though single readings scatter.
Test: qHTS assay to test for compound auto fluorescence at 460 nm (blue) in HepG2 cells (AID 720687)
Settings: autofluorescence 405/460 nm, 1 h; series mostly up to 91.3 µM
Source text: U.S. Tox21 Program National Center for Advancing Translational Sciences [NCATS] NIH Chemical Genomics Center [NCGC] U.S. Environmental Protection Agency [EPA] National Institutes of Environmental Health Sciences [NIEHS] National Toxicology Program [NTP] U.S. Food and Drug Administration [FDA] Tox21 Assay Overview: Compound auto fluorescence often interferes with screening of the compound library against various biological targets and signaling pathways. Some of these compounds may have fluorophoric properties. Such properties may interfere with the assay outputs resulting in false positives and/or negatives. To decrease such complications and ensure the compound activities are relevant in terms of biological response, the Tox21 10K compound library was screened for auto fluorescence. From the fluorophores used as reporter signals in our screening assays, the auto fluorescence equivalencies of compounds against three fluorophores have been evaluated: Triamterene, Fluorescein and Rose Bengal sodium for blue, green and red fluorescence, respectively. The fluorescence intensities were measured using Excitation/Emission wavelengths at 405/460nm, 485/535nm and 540/590nm for blue, green and red labels, respectively. This assay includes the blue fluorescence data.
Tox21 Assay Protocol Summary: 2,000 HepG2 cells in 5 uL of culture medium (MEM containing 10% FBS) per well were dispensed into black wall/clear bottom 1536-well plates using a Multidrop Combi Dispenser (ThermoFisher Scientific, Waltham, MA). The assay plates were incubated overnight at 37 C to allow cell attachment to the well bottom, followed by the transfer of 23 nL compound or DMSO vehicle by a pintool work station (Kalypsys , San Diego, CA). After the assay plates were incubated for 1 hr at 37 C and 5% CO2, fluorescence intensities in the assay plates were measured by an Envision (PerkinElmer, Shelton, CT) plate reader using three labels for measuring blue, green and red fluorescence at […] 460, 535 and 590 nm respectively.
In the case of `CN(CCOc1ccc(CC2SC(=O)NC2=O)cc1)c1ccccn1` (stereo not given), the outcome is reported as “inactive”.
With `O=S(=O)(O)c1cc(S(=O)(=O)O)c2c(N=Nc3ccccc3)c(O)ccc2c1` the outcome was “inactive”.
In the case of `O=C(c1cc(O)c(O)c(O)c1)c1ccc(O)c(O)c1O`, the outcome is reported as “inactive”.
With `CC1(C)CC(N=C=O)CC(C)(CN=C=O)C1` (stereo not given) the outcome was “inactive”.
For `CCCCC(CC)C(=O)OCCOCCOCCOC(=O)C(CC)CCCC` (stereo not given), the outcome was “inactive”.
With `O=C(O)c1ccc([N+](=O)[O-])cc1` the outcome was “inactive”.
For `CC(C)(C)C(=O)C1C(=O)c2ccccc2C1=O`, the outcome was “inactive”.
In the case of `CC(=O)Nc1ccc(C(=O)O)cc1`, the outcome is reported as “inactive”.
With `COCC(=O)O` the outcome was “inactive”.
For `CC1CC(OC(=O)c2ccccc2O)CC(C)(C)C1` (stereo not given), the outcome was “inactive”.
With `O=C(Cl)c1c(Cl)c(Cl)c(C(=O)Cl)c(Cl)c1Cl` the outcome was “inactive”.
For `C=C1C2CCC(C2)C1(C)C` (stereo not given), the outcome was “inactive”.
In the case of `C=C(C)C(=O)OCCCCCCCCCCCC`, the outcome is reported as “inactive”.
With `Cc1cc(NS(=O)(=O)c2ccc(N)cc2)no1` the outcome was “inactive”.
With `CC(C)(CO)COC(=O)C(C)(C)CO` the outcome was “inactive”.
With `CCCCCCCCCCCCN` the outcome was “inactive”.
With `CCC(=O)O` the outcome was “inactive”.
With `Nc1c(S(=O)(=O)O)cc(Br)c2c1C(=O)c1ccccc1C2=O` the outcome was “inactive”.
With `Cc1ccc(C)c(C)c1` the outcome was “inactive”.
With `O=C(O)c1cc(-c2ccccc2)nc2ccccc12` the outcome was “inactive”.
For `O=S(=O)(Oc1ccc(Cl)cc1Cl)c1ccccc1`, the outcome was “inactive”.
For `Oc1c(Cl)cc(Cl)c(Cl)c1Cl`, the outcome was “inactive”.
With `Cc1ccc(C(=O)O)o1` the outcome was “inactive”.
With `CCCCC(CC)COC(=O)/C=C\C(=O)OCC(CC)CCCC` (stereo not given) the outcome was “inactive”.
For `CC(C)n1c(/C=C/[C@@H](O)C[C@@H](O)CC(=O)O)c(-c2ccc(F)cc2)c2ccccc21`, the outcome was “inactive”.
With `OC[C@@H](O)[C@@H](O)[C@H](O)[C@@H](O)CO` the outcome was “inactive”.
For `CC1(C)O[C@@H]2C[C@H]3[C@@H]4C[C@H](F)C5=CC(=O)CC[C@]5(C)[C@H]4[C@@H](O)C[C@]3(C)[C@]2(C(=O)CO)O1`, the outcome was “inactive”.
For `O=[N+]([O-])C(CO)(CO)CO`, the outcome was “inactive”.
With `C/C=C(C)/C=C/C=C(C)C` the outcome was “inactive”.
In the case of `O=C(c1ccc(O)cc1)c1ccc(O)cc1O`, the outcome is reported as “inactive”.
In the case of `O=C1O[C@H](CO)[C@@H](O)[C@H](O)[C@H]1O`, the outcome is reported as “inactive”.
With `CC(=O)CCc1ccccc1` the outcome was “inactive”.
With `CCCCOCCOCCOC(=O)CCCCC(=O)OCCOCCOCCCC` the outcome was “inactive”.
For `NCc1cccc(CN)c1`, the outcome was “inactive”.
In the case of `Cn1c([N+](=O)[O-])cnc1COC(N)=O`, the outcome is reported as “inactive”.
With `ClC1=C(Cl)C(Cl)(Cl)C(Cl)=C1Cl` the outcome was “inactive”.
In the case of `O=C(Oc1ccccc1)c1ccc(O)cc1`, the outcome is reported as “inactive”.
For `C=CC(=O)OCCCCCCCC(C)C`, the outcome was “inactive”.
For `O=S(=O)(O)CCS`, the outcome was “inactive”.
For `NCCNCCNCCNCCN`, the outcome was “inactive”.

From PubChem BioAssay (Tox21)
